A selection: hits, their analogues and other compounds. The true share with any hit is near 2.1%.
YB-1 expr inh: YB-1 expression inhibition; 30,000 compounds, 0.37% hits; AID 434959; delta delta Cp (YB-1 minus CDIP) (no concentration beside the values); U2OS, qRT-PCR YB-1 vs CDIP delta delta Cp, 16 h; stronger effect = higher value; zero = DMSO, each unit about twofold;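 active means delta delta Cp rounded down to an integer at or above 3, about 3 SD of DMSO wells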;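 further: higher means less YB-1 transcript or more CDIP transcript relative to DMSO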
ROS inducer: cancer cell ROS induction; 46,000 compounds, 2% hits; U2OS ROS induction, H2DCF-DA fluorescence; ROS induction (% of piperlongumine), % at 10 µM; in the data active means ROS induction above about 79%, passing the limit was not always enough
Hits are given with their value.

CC(C)NC(=O)Nc1ccc2c(c1)CC(=O)N([C@@H](C)CO)C[C@H](C)[C@@H](CN(C)C(=O)Nc1ccc(F)cc1)O2 was read as YB-1 expr inh inactive and ROS inducer inactive.
C[C@H]1CN([C@@H](C)CO)C(=O)c2cccc(NC(=O)Nc3ccccc3)c2O[C@@H]1CN(C)Cc1ccc(Oc2ccccc2)cc1 was read as YB-1 expr inh inactive and ROS inducer inactive.
Screening O=c1n(CCSc2nnnn2-c2ccccc2)nnn1-c1ccccc1 returned ROS inducer inactive.
COc1ccc(S(=O)(=O)N2CCOCC2)cc1C(=O)Nc1ccc(S(=O)(=O)C(F)F)cc1 was read as ROS inducer inactive.
O=C(CSc1ccc(-c2ccncc2)nn1)Nc1ccccc1 was read as ROS inducer inactive.
Screening C[C@H](CO)N1C[C@H](C)[C@@H](CN(C)Cc2ccc(C(=O)Nc3ccccc3N)cc2)Oc2c(NC(=O)Nc3ccccc3)cccc2C1=O returned YB-1 expr inh inactive and ROS inducer inactive.
For COc1ccc([C@@H]2O[C@@H](c3ccc(OC)c(OC)c3)[C@@H](C)[C@@H]2C)cc1OC the results were YB-1 expr inh inactive and ROS inducer inactive.
`COc1ccc(/C=C2\CCc3ccccc3C2=O)cc1Cn1cccn1` gave ROS inducer inactive.
For C[C@@H]1CN([C@@H](C)CO)C(=O)c2cccc(NC(=O)Nc3ccccc3)c2O[C@@H]1CN(C)Cc1ccc(-c2ccccc2)cc1 the results were YB-1 expr inh inactive and ROS inducer 82.
Screening C[C@@H]1CCCCO[C@@H](CN(C)C(=O)Nc2cccc3ccccc23)[C@@H](C)CN([C@H](C)CO)C(=O)c2cc(NC(=O)C3CCCCC3)ccc2O1 returned YB-1 expr inh inactive and ROS inducer 133.5.
For O=C(COc1ccc(I)cc1)Nc1ccc([N+](=O)[O-])cc1O the results were ROS inducer inactive.
For C[C@H]1CN([C@@H](C)CO)C(=O)c2cc(NC(=O)CCCN(C)C)ccc2O[C@@H]1CN(C)CC1CCCCC1 the results were YB-1 expr inh inactive and ROS inducer inactive.
For Cc1ccc(S(=O)(=O)/C(C#N)=C/C2=Cc3ccccc3OC2)cc1 the results were ROS inducer inactive.
CSc1cccc(NC(=S)NCc2cccn2C)c1 was read as ROS inducer inactive.
Screening C=CCN1C(=O)[C@@]2(O[C@@H](CCn3cc([C@H](O)c4ccccc4)nn3)[C@H]([Si](C)(C)c3ccc(OC)cc3)[C@H]2C)c2cc(N3CCOC3=O)ccc21 returned YB-1 expr inh inactive and ROS inducer inactive.
Screening FC(F)(F)c1ccc(-c2csc(-c3ccc(-c4csnn4)cc3)n2)cc1 returned ROS inducer inactive.
Screening CCOC(=O)c1c(SC)n(-c2ccccc2)c(=S)n(-c2ccccc2)c1=O returned ROS inducer inactive.
Screening N#C/C(=C\Nc1cccc(Cl)c1)S(=O)(=O)c1ccc(Cl)cc1 returned YB-1 expr inh inactive and ROS inducer inactive.
For CCN(CC)C(=O)c1nn(C)c(=O)c2ccccc12 the results were ROS inducer inactive.
Screening COc1ccc(S(=O)(=O)N(C)C[C@H]2Oc3ccc(NS(=O)(=O)c4c(C)noc4C)cc3CC(=O)N([C@H](C)CO)C[C@H]2C)cc1 returned YB-1 expr inh inactive and ROS inducer inactive.
COc1ccc(CN(C)C[C@@H]2Oc3c(NC(=O)Nc4ccc(OC)cc4)cccc3C(=O)N([C@H](C)CO)C[C@H]2C)cc1 was read as YB-1 expr inh inactive and ROS inducer inactive.
`COc1ccc(CC(=O)Nc2ccc3nc4n(c(=O)c3c2)CCCC4)cc1` gave ROS inducer inactive.
COC(=O)C(CC#Cc1ccc2c(c1)[C@]1(C(=O)N2)[C@H](C(N)=O)[C@H]2C(=O)O[C@H](c3ccccc3)[C@H](c3ccccc3)N2[C@@H]1c1ccccc1OCCO)C(=O)OC was read as YB-1 expr inh inactive and ROS inducer 142.3.
COc1ccc(NC(=O)Nc2cccc3c2O[C@@H](CN(C)Cc2ccc(Cl)c(Cl)c2)[C@H](C)CN([C@@H](C)CO)C3=O)cc1 was read as YB-1 expr inh inactive and ROS inducer 96.
O=C(Nc1ccc(N2CCN(c3ccc(C(F)(F)F)cn3)CC2)nc1)c1ccco1 was read as ROS inducer inactive.
Screening C[C@@H]1O[C@@H](Oc2ccc(-c3coc4cc(O[C@@H]5O[C@@H](C)[C@H](O)[C@@H](O)[C@H]5O)cc(O)c4c3=O)cc2)[C@H](O)[C@H](O)[C@H]1O returned YB-1 expr inh inactive and ROS inducer inactive.
For Cc1ccccc1NC(=O)c1ccc2nc(N3CCC(C)CC3)sc2c1 the results were ROS inducer inactive.
Screening COc1ccc([Si](C)(C)[C@@H]2[C@@H](CCn3cc([C@H](O)c4ccccc4)nn3)O[C@]3(C(=O)N(Cc4cccc(N5CCOC5=O)c4)c4ccccc43)[C@H]2C)cc1 returned YB-1 expr inh inactive and ROS inducer 116.
For CN1CCc2c(-c3cccs3)nc(OCc3ccccc3Br)c(C#N)c2C1 the results were YB-1 expr inh inactive and ROS inducer 168.2.
For COc1ccc(CN(C)C[C@@H]2Oc3ccc(NC(=O)NC4CCCCC4)cc3CC(=O)N([C@H](C)CO)C[C@H]2C)cc1 the results were YB-1 expr inh 6.7 and ROS inducer inactive.
C=C(CO)C(=O)O[C@H]1C[C@H]2C(=C)C[C@H](OC(=O)C(=C)CO)[C@H]3C(=C)C(=O)O[C@@H]3[C@H]2C1=C was read as YB-1 expr inh inactive and ROS inducer 115.
`C[C@@H]1CN([C@H](C)CO)C(=O)c2cc(NC(=O)C3CCCCC3)ccc2O[C@H]1CN(C)Cc1ccc(Oc2ccccc2)cc1` gave YB-1 expr inh inactive and ROS inducer inactive.
For COCCOC(=O)N1C(=O)[C@@]2(c3cc(C#CCCO)ccc31)[C@H](c1ccccc1OCCO)N1[C@H](c3ccccc3)[C@H](c3ccccc3)OC(=O)[C@H]1[C@@H]2C(=O)N1CCc2cc(OC)c(OC)cc2C1 the results were YB-1 expr inh inactive and ROS inducer 94.7.
Screening O=C(NCCc1ccccn1)c1ccc2nccnc2c1 returned ROS inducer inactive.
For COc1cccc(NC(=O)CSc2ncnc3ccccc23)c1 the results were ROS inducer inactive.
For COCCOC(=O)N1C(=O)[C@@]2(c3cc(C#CCCO)ccc31)[C@H](C(=O)N1CCc3cc(OC)c(OC)cc3C1)[C@H]1C(=O)O[C@H](c3ccccc3)[C@H](c3ccccc3)N1[C@@H]2c1ccccc1OCCO the results were YB-1 expr inh inactive and ROS inducer inactive.
Nc1ncnc(Sc2nc3ccccc3s2)c1[N+](=O)[O-] was read as ROS inducer 99.7.
For Cc1ccc(S(=O)(=O)N(C)CC(=O)Nc2ccc(S(N)(=O)=O)cc2)cc1 the results were ROS inducer inactive.
Cc1ccc(C(=O)OCC2OC3C(Oc4c(C)c(=O)ncn43)C2OC(=O)c2ccc(C)cc2)cc1 (stereo unspecified) was read as ROS inducer inactive.
For Nc1cc(N)nc(SCC(=O)N2CCN(c3ccc(Cl)cc3)CC2)n1 the results were ROS inducer 86.
CC(C)(C)NC(=O)c1ccccc1 was read as YB-1 expr inh inactive and ROS inducer inactive.
For COC(=O)C(CC#Cc1ccc2c(c1)[C@]1(C(=O)N2)[C@H](C(N)=O)[C@H]2C(=O)O[C@H](c3ccccc3)[C@H](c3ccccc3)N2[C@@H]1c1ccc(OCCO)cc1)C(=O)OC the results were YB-1 expr inh inactive and ROS inducer inactive.
Screening COc1ccc2oc(=O)c(-c3nc(-c4ccc(Cl)cc4)cs3)cc2c1 returned ROS inducer inactive.
Screening C[C@H](CO)N1C[C@H](C)[C@@H](CN(C)Cc2ccc3c(c2)OCO3)Oc2ccc(NC(=O)Cc3cn(C)c4ccccc34)cc2C1=O returned YB-1 expr inh inactive and ROS inducer 117.
For COc1ccc(S(=O)(=O)Nc2ccc3c(c2)CC(=O)N([C@@H](C)CO)C[C@@H](C)[C@@H](CN(C)C(=O)Nc2ccc4c(c2)OCO4)O3)cc1 the results were YB-1 expr inh inactive and ROS inducer 81.
`C[C@H]1CN([C@@H](C)CO)C(=O)c2cc(NC(=O)Cc3cn(C)c4ccccc34)ccc2O[C@@H]1CN(C)Cc1ccc(Oc2ccccc2)cc1` gave YB-1 expr inh inactive and ROS inducer 134.

Bioassay records: PubChem BioAssay, Broad Institute
